From article PMC11574364 come the findings set out here.

Among the targets are hnRNP-A2/B1 (Homo sapiens, UniProt P22626); ELAVL2 (Homo sapiens, UniProt Q12926); hnRNP-C1/C2 (Homo sapiens, UniProt P07910); CELF6(3) (Homo sapiens, UniProt Q96J87); PABP3 (Homo sapiens, UniProt Q9H361); ZCRB1 (Homo sapiens, UniProt Q8TBF4).
Holding throughout (experiment): protein domain microarray probed with biotinylated miRNA; Domain array: 20 mM Tris-HCl pH 7.4, 200 mM KCl, 0.2 mM EDTA, 0.05% NP40, 2 ug/ul heparin, overnight 4 C. ORF array: PBS pH 7.0 with RNase inhibitor, 100 ng RNA; high values mean tight binding
Settings in all cases: ssRNA

A further test has as its target T1, DAZAP1 (Homo sapiens, UniProt Q96EP5).
T1 sequence: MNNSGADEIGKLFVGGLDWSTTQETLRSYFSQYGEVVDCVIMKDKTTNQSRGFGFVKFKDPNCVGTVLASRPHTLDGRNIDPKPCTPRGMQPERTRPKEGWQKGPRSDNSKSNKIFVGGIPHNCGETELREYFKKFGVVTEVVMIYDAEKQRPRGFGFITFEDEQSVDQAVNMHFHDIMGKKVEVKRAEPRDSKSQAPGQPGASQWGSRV

A further test concerns the target T2, CPEB2 (Homo sapiens, UniProt Q7Z5Q1).
T2 sequence: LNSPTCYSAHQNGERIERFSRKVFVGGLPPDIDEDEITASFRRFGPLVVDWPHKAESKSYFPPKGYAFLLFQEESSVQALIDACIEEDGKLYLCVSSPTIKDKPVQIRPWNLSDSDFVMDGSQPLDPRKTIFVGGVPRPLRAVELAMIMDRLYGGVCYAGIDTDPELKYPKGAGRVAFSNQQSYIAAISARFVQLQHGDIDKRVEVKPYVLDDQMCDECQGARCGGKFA

In the next test the target is T3, Matrin-3 (Homo sapiens, UniProt P43243).
T3 sequence: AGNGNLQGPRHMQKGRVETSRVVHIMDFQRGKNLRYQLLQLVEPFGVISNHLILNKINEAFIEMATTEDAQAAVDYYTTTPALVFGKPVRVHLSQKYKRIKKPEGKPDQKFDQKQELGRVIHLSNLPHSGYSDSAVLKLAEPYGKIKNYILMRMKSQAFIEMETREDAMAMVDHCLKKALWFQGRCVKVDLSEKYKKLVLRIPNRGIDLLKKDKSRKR

A further test deals with T4, HNRPLL (Homo sapiens, UniProt Q8WVV9).
T4 sequence: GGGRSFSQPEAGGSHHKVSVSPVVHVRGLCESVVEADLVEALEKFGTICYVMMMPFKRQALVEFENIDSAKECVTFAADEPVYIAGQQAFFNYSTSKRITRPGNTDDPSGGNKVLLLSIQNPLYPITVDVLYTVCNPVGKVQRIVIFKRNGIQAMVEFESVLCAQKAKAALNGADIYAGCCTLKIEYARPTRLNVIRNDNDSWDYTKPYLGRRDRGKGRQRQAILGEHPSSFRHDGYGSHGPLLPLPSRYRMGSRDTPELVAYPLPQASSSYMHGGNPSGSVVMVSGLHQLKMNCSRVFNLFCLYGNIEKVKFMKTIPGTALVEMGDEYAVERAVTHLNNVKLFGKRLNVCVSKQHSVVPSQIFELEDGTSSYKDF

Sequence of hnRNP-A2/B1 (P22626 1-210): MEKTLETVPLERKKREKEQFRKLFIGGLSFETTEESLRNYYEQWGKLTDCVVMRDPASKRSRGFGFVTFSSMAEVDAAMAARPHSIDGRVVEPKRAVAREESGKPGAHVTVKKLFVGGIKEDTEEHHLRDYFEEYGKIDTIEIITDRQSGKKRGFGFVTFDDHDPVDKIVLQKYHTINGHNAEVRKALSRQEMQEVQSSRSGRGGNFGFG
Sequence of PABP3 (Q9H361 1-390): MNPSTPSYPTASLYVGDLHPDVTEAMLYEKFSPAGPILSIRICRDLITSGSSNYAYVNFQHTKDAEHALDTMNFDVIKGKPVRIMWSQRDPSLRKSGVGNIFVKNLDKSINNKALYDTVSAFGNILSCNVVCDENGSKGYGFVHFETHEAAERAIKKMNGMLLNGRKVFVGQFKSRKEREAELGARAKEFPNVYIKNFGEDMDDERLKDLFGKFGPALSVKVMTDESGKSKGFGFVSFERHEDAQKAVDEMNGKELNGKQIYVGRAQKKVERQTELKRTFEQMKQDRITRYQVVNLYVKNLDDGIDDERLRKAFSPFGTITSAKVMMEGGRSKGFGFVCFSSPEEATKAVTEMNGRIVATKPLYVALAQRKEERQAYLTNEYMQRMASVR
Sequence of ZCRB1 (Q8TBF4 1-110): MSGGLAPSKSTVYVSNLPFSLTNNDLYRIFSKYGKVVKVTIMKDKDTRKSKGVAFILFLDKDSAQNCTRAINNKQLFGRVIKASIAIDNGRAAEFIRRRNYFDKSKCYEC
Sequence of hnRNP-C1/C2 (P07910 1-110): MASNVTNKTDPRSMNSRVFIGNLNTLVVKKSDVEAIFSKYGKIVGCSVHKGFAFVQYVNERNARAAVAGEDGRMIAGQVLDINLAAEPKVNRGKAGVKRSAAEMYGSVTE
Sequence of CELF6(3) (Q96J87 372-481): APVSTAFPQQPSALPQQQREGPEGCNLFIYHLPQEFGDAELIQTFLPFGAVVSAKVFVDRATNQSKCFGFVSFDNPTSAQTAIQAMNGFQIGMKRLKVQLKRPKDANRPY
Sequence of ELAVL2 (Q12926 20-359): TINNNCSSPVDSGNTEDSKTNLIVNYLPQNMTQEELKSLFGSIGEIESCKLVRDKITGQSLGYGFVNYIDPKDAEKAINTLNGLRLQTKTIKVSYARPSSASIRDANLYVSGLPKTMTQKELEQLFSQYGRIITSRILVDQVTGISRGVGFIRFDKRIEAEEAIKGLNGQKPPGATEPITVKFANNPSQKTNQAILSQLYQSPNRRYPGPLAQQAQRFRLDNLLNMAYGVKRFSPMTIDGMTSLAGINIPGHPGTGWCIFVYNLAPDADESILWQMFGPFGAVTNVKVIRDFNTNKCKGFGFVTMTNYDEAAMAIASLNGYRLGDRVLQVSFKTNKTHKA

AGAGGUAGUAGGUUGCAUAGUU: the binding signal was 3610 ± 47.7 fluorescence intensity in the test with hnRNP-A2/B1; 3900 ± 300 fluorescence intensity with DAZAP1; 1660 ± 45 fluorescence intensity with ELAVL2; 65.7 ± 16.8 fluorescence intensity with CPEB2; 406 ± 24 fluorescence intensity with hnRNP-C1/C2; 608 ± 73.6 fluorescence intensity with CELF6(3). The binding signal with Matrin-3 is 201 ± 2.89 fluorescence intensity; with PABP3, 119 ± 10.5 fluorescence intensity; with ZCRB1 it was 1460 ± 22.6 fluorescence intensity; with HNRPLL, 123 ± 7.11 fluorescence intensity.

Turning to UGAGGUAGUAGGUUGUAUAGUU, the binding signal came to 1499 ± 4.81 fluorescence intensity with hnRNP-A2/B1; 1600 ± 139 fluorescence intensity with DAZAP1; 608.35 ± 0.587 fluorescence intensity with ELAVL2; 42.8 ± 2.43 fluorescence intensity with CPEB2; 244.2 ± 0.382 fluorescence intensity with hnRNP-C1/C2; 282 ± 110 fluorescence intensity with CELF6(3). In addition, the binding signal with Matrin-3 stood at 69.3 ± 9.98 fluorescence intensity; with PABP3 it was 31.2 ± 7.62 fluorescence intensity; with ZCRB1, 602 ± 7.03 fluorescence intensity.

Take CAGUGCAAUGAUGAAAGGGCAU: the binding signal with hnRNP-A2/B1 worked out at 2236 ± 9.55 fluorescence intensity; in the test with DAZAP1 it was 1540 ± 260 fluorescence intensity; with ELAVL2 it was 965 ± 66.1 fluorescence intensity; with CPEB2, 35.7 ± 11 fluorescence intensity; with hnRNP-C1/C2 it was 146 ± 4.99 fluorescence intensity; with CELF6(3) it was 151 ± 17.8 fluorescence intensity. Also, the binding signal in the test with Matrin-3 was 116 ± 6.43 fluorescence intensity; with PABP3, 60.5 ± 8.1 fluorescence intensity; in the test with ZCRB1, 824 ± 79.4 fluorescence intensity; in the test with HNRPLL, 68.7 ± 5.11 fluorescence intensity.

For UGAGGUAGUAGGUUGUGUGGUU, the binding signal in the test with hnRNP-A2/B1 was 2240 ± 7.74 fluorescence intensity; in the test with DAZAP1 it was 2560 ± 130 fluorescence intensity; with ELAVL2, 1370 ± 72.6 fluorescence intensity; in the test with CPEB2 it was 108 ± 11.6 fluorescence intensity; in the test with hnRNP-C1/C2, 742.6 ± 1.1 fluorescence intensity; with CELF6(3), 653 ± 52 fluorescence intensity. The binding signal turned out to be 496.54 ± 0.269 fluorescence intensity with Matrin-3, 334 ± 26 fluorescence intensity in the test with PABP3, 1440 ± 63.3 fluorescence intensity in the test with ZCRB1 and 120 ± 20.3 fluorescence intensity with HNRPLL.

As to UGAGGUAGUAGGUUGUAUGGUU, the binding signal in the test with hnRNP-A2/B1 came to 2642 ± 18.6 fluorescence intensity; with DAZAP1 it was 2980 ± 146 fluorescence intensity; in the test with ELAVL2, 1210 ± 62.5 fluorescence intensity; with CPEB2, 66.6 ± 14.3 fluorescence intensity; in the test with hnRNP-C1/C2 it was 636.15 ± 0.594 fluorescence intensity; with CELF6(3), 628 ± 29.6 fluorescence intensity. The binding signal was 251.8 ± 1.32 fluorescence intensity in the test with Matrin-3, 211 ± 6.4 fluorescence intensity with PABP3, 1150 ± 9.06 fluorescence intensity in the test with ZCRB1 and 97.4 ± 6.78 fluorescence intensity with HNRPLL.

As to UAGCUUAUCAGACUGAUGUUGA, the binding signal amounted to 255 ± 27.4 fluorescence intensity in the test with hnRNP-A2/B1; 717 ± 152 fluorescence intensity in the test with DAZAP1; 653 ± 28.8 fluorescence intensity with ELAVL2; 118 ± 118 fluorescence intensity with CPEB2; 162 ± 10.4 fluorescence intensity in the test with hnRNP-C1/C2; 42.1 ± 8.05 fluorescence intensity with CELF6(3). Besides, the binding signal amounted to 38.7 ± 15.4 fluorescence intensity with Matrin-3 and 189 ± 14.5 fluorescence intensity with ZCRB1.
